Measured values taken from PubChem BioAssay (NCATS).
Values joined by “and” are separate entries in the source; they are usually repeats but may differ in a detail not shown here. Equal values may be shown once. Records with an inconclusive call do not appear. A call without a number means that no potency is given here. Some structures have more than one record in an assay (separate samples or runs), and their calls can disagree. Active and inactive are the calls of the source. Unless noted, the call rests on the fitted dose curve; in most records, active means well fitted curve in the direction sought with a large enough effect; inconclusive means small, poorly fitted or top-dose-only effect, or another doubt; inactive means no such curve, though single readings can be large; an effect the other way counts as inactive or inconclusive.

Experiments:
[1] = qHTS Screen of the MIPE 4.0 Collection Against Ewings Sarcoma (RDES) (AID 1259252); further: nearly all actives have a fitted effect of over 35% in size; further: potency means the concentration at half of the fitted maximal effect
How it was run: (§1)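 Viability screen: 48 h incubation at 37C, 95% humidity, 5% CO2 with serially titrated compound, followed by CellTiter-Glo readout.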

[2] = qHTS Screen of the MIPE 4.0 Collection Against Ewings Sarcoma (TC71) (AID 1259253); further: nearly all actives have a fitted effect of over 40% in size; further: potency means the concentration at half of the fitted maximal effect
How it was run: as §1

[3] = qHTS Screen of the MIPE 4.0 Collection Against Ewings Sarcoma (EW8) (AID 1259255); further: nearly all actives have a fitted effect of over 35% in size; further: potency means the concentration at half of the fitted maximal effect
How it was run: as §1

[4] = qHTS assay to identify small molecule inhibitors of chordoma cells - UCH-2 (AID 1259356); further: series mostly up to about 46 µM
[5] = P-glycoprotein substrates identified in KB-8-5-11 adenocarcinoma cell line, qHTS therapeutic library screen (AID 1346987); conditions: outcome: dose series up to 44.5 µM unless noted; further: nearly all actives have a fitted effect of over 65% in size; further: potency means the concentration at half of the fitted maximal effect
How it was run: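 In this qHTS, P-gp-rich KB-8-5-11 cells received library compounds across a concentration range. Viability was quantified by luminescence after 72 h at 37 degree C.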

[6] = target: Atrial natriuretic peptide receptor 1 (Homo sapiens) (UniProt P16066); test: Natriuretic polypeptide receptor (hNpr1) antagonism - Pilot screen (AID 1347049; calls by dose curve;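 further: agonist-evoked cGMP luminescence read 20 min after hNppA addition; series mostly up to about 58 µM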)
Sequence of Atrial natriuretic peptide receptor 1 (Homo sapiens) (P16066 whole entry, looked up): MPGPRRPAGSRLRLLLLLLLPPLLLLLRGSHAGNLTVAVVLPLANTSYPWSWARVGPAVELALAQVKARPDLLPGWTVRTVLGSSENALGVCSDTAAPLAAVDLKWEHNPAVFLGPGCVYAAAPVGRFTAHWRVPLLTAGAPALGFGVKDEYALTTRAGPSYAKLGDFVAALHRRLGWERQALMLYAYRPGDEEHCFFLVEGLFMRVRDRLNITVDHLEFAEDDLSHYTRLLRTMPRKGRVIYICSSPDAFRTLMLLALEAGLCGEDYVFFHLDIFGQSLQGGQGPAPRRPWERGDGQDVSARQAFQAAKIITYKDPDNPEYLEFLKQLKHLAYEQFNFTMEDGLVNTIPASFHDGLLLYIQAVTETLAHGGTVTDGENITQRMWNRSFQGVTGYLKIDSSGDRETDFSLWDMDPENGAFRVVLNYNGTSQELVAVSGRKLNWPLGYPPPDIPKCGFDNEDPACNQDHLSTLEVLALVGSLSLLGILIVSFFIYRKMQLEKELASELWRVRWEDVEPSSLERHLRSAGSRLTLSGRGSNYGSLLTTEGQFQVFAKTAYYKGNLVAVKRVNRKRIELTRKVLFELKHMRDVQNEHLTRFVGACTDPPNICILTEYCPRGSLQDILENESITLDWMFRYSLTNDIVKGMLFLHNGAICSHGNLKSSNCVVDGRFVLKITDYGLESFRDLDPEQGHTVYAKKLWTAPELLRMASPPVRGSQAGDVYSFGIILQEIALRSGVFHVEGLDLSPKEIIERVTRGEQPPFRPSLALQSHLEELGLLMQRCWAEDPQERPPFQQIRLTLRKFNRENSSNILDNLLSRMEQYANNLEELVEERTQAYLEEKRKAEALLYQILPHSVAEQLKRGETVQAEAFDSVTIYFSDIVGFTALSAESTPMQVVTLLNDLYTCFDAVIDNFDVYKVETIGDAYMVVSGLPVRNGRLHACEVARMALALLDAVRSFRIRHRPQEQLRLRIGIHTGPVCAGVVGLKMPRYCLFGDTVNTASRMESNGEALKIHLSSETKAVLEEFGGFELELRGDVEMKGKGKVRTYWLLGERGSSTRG
How it was run: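 cGMP-sensor HEK293/hNpr1 cells, 1500/well, plated overnight at 37C. 2% GloSensor reagent, 2 h RT. Compound (23 nL pin transfer) 30 min RT, baseline luminescence pre-read. 0.1 nM hNppA, 20 min RT, post-read.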

[7] = NS1 protein of Zika virus - qHTS assay to identify small molecule inhibitors in human HEK 293 cells (AID 1347053); further: nearly all actives have a fitted effect of over 55% in size; further: potency means the concentration at half of the fitted maximal effect
How it was run: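 Readout was TR-FRET using paired anti-NS1 antibodies after 24 h infection of HEK 293 cells with ZIKV MR766 (MOI = 0.5). Compound preceded virus by 1 h; reduced signal reflects lower NS1 expression.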

[8] = target: T1, Tyrosine-protein phosphatase non-receptor type substrate 1 (Homo sapiens) + Leukocyte surface antigen CD47 (Homo sapiens) (UniProt P78324+Q08722); test: CD47-SIRPalpha protein protein interaction - LANCE assay qHTS validation (AID 1347057; active means well fitted curve in the direction sought with a large enough effect in the signal ratio, with a control signal flat, not every such curve was filed as active; the % refers to the signal ratio; further: series mostly up to about 38 µM)
T1 sequence (P78324 whole entry, looked up, the tested form may be a part): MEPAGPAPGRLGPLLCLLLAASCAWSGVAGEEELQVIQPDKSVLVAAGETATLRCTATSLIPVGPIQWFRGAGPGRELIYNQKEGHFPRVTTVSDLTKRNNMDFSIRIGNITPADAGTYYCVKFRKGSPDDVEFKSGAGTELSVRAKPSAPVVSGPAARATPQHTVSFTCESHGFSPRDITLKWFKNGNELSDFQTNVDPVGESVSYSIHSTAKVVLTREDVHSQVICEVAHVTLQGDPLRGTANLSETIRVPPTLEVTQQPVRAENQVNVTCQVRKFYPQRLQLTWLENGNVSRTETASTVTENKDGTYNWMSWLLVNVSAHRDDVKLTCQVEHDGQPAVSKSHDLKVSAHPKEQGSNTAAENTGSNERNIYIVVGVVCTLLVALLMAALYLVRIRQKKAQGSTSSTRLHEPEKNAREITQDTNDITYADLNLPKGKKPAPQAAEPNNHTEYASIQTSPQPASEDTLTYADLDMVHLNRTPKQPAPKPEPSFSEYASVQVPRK
T1 sequence (Q08722 whole entry, looked up, the tested form may be a part): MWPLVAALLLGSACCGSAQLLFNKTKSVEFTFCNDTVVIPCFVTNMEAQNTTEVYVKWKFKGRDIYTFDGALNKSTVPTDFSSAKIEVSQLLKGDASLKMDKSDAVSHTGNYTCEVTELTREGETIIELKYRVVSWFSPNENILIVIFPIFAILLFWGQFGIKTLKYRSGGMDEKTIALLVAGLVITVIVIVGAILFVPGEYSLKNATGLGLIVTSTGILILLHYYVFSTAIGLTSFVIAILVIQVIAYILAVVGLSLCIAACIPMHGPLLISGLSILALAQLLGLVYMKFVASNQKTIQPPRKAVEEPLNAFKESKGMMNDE
How it was run: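 Inhibition of soluble CD47/SIRPalpha ectodomain association by titrated compounds, measured as 665/615 nm time-resolved FRET ratio after sequential 30 min room-temperature incubations.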

[9] = target: T1, Tyrosine-protein phosphatase non-receptor type substrate 1 (Homo sapiens) + Leukocyte surface antigen CD47 (Homo sapiens); test: CD47-SIRPalpha protein protein interaction - HTRF assay qHTS validation (AID 1347058; active means well fitted curve in the direction sought with a large enough effect in the signal ratio, not every such curve was filed as active; the % refers to the signal ratio; further: series mostly up to about 38 µM)
How it was run: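 Soluble extracellular domains (6His-CD47, Avi-tag-biotinylated SIRPalpha) in PBS pH 7.4 with 0.05% IGEPAL CA-630. Compounds were preincubated 30 min at RT with CD47 and anti-His-Eu, then SIRPalpha and SAV-XL665 were added. TR-FRET 665/615 ratio.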

[10] = qHTS Screen of the MIPE 4.0 Collection Against Ewings Sarcoma (TC32) (AID 1259256); further: nearly all actives have a fitted effect of over 45% in size; further: potency means the concentration at half of the fitted maximal effect
How it was run: as §1

[11] = target: Atrial natriuretic peptide receptor 2 (Homo sapiens) (UniProt P20594); test: Natriuretic polypeptide receptor (hNpr2) antagonism - Pilot subtype selectivity assay (AID 1347050; calls by dose curve)
Sequence of Atrial natriuretic peptide receptor 2 (Homo sapiens) (P20594 whole entry, looked up): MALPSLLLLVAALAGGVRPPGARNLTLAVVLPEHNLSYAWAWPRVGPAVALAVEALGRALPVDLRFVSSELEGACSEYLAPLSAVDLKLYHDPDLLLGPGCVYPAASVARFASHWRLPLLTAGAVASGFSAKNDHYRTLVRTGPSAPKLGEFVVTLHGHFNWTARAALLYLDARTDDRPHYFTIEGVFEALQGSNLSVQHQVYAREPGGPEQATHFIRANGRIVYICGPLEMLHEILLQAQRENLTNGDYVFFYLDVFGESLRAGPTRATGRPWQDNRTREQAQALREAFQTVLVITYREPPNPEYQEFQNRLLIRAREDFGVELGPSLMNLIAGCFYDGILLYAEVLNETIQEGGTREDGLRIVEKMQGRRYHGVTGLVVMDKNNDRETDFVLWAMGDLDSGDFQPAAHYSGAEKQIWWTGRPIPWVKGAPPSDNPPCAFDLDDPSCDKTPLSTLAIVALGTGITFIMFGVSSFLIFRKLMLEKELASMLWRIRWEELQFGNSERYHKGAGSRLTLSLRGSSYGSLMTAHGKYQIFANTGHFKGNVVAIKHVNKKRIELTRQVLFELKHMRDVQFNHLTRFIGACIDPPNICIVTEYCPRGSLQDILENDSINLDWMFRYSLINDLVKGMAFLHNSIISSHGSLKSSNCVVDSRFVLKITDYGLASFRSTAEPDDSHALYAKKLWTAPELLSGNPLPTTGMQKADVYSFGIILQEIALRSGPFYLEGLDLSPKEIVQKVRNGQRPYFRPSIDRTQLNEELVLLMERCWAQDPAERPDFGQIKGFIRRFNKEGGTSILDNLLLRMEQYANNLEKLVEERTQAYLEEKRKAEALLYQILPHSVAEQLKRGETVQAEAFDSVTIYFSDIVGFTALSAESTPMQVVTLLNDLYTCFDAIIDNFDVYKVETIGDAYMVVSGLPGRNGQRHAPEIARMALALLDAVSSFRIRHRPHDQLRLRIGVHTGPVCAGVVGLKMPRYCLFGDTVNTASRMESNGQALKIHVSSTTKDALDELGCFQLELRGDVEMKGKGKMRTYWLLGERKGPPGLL
How it was run: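 Luminescence from a genetically encoded cGMP luciferase biosensor in hNpr2-expressing HEK293 cells is read before and 20 min after adding 1 nM hNppC. Test compounds, in interplate 1:5 titrations, are added 30-50 min ahead of the agonist.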

[12] = qHTS assay to identify small molecule inhibitors of chordoma cells - UCH-1 (AID 1259355); further: nearly all actives have a fitted effect of over 55% in size
How it was run: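 Screening used approved and investigational drugs in 15-point titration against 800 seeded cells per well. A fixed combination of auranofin with camptothecin, doxorubicin, rubitecan and topotecan followed compound addition, and growth was scored by CellTiter-Glo after 48hr.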

[13] = Natriuretic polypeptide receptor (hNpr1) antagonism - Pilot counterscreen GloSensor control cell line (AID 1347045; calls by dose curve; further: series mostly up to about 38 µM)
How it was run: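 HEK293 cGMP-sensor cells; 2% GloSensor reagent 2 h RT; LOPAC compounds in 1:5 titrations 30-50 min; 50 uM SNP 20 min; luminescence pre-read and post-read.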

[14] = P-glycoprotein substrates identified in KB-3-1 adenocarcinoma cell line, qHTS therapeutic library screen (AID 1346986); conditions: outcome: dose series up to 44.5 µM unless noted; further: nearly all actives have a fitted effect of over 60% in size
How it was run: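 Viability by CellTiter-Glo after 72 h compound exposure at 37 degree C, 5% CO2. Cytotoxic call: curve class -1.1 to -2.4, maximum response >50%, AC50 < 10 uM, compared across KB-3-1 and P-gp-overexpressing KB-8-5-11.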

[15] = Identifying Small Molecule Inhibitors of Pancreatic Cancer Stem Cells (A2780, Spheroid) (AID 1259357); conditions: A2780 spheroid viability;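 further: potency means the concentration at half of the fitted maximal effect; compound exposure lasted 48 h before the ATP luminescence read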
How it was run: (§2)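 Adherent (2D) versus sphere (3D) formats; spheres generated 14 d in SCM beforehand. Compound transferred by pin tool after 4 h, 48 h incubation, CellTiter-Glo endpoint.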

[16] = Identifying Small Molecule Inhibitors of Pancreatic Cancer Stem Cells (SN12C, Adherent) (AID 1259358);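 further: potency means the concentration at half of the fitted maximal effect; cell survival measured after 48 h of compound exposure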
How it was run: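 Monolayer and spheroid cultures are compared. Spheroids form over 14 days in stem cell medium on hydrogel-coated low-attachment plates, then are exposed to compound for 48 h before CellTiter-Glo luminescence.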

[17] = Identifying Small Molecule Inhibitors of Pancreatic Cancer Stem Cells (Panc1, Spheroid) (AID 1259359); conditions: Panc1 spheroid cancer stem cell viability;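 further: potency means the concentration at half of the fitted maximal effect; compound exposure lasted 48 h before reading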
How it was run: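 Luminescent ATP readout (CellTiter-Glo) quantifies surviving cells after a 48 h drug incubation. Normalization uses DMSO wells as no inhibition and media-only wells as full inhibition; bortezomib served as positive control.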

[18] = Identifying Small Molecule Inhibitors of Pancreatic Cancer Stem Cells (Panc1, Adherent) (AID 1259362); conditions: Potency: viability; further: potency means the concentration at half of the fitted maximal effect
How it was run: as §2

Row | SMILES | Potency [1] | Potency [2] | Potency [3] | outcome [4] | Potency [5] | Potency [6] | Potency [7] | outcome [8] | outcome [9] | Potency [10] | Potency [11] | Potency [12] | Potency [13] | outcome [14] | Potency [15] | Potency [16] | Potency [17] | Potency [18]
1 | CC#C[C@]1(O)CC[C@H]2[C@@H]3CCC4=CC(=O)CCC4=C3[C@@H](c3ccc(N(C)C)cc3)C[C@@]21C | 0.187 µM (active) | 0.264 µM (active) | 0.418 µM (active) | inactive | 23.1 µM (active) | inactive | inactive | inactive |  |  |  |  |  |  |  |  |  | 
2 | CN(C)CCCN1c2ccccc2CCc2ccc(Cl)cc21 | 0.662 µM (active) | 0.743 µM (active) | 2.96 µM (active) | inactive | 20.9 µM (active) |  | inactive |  |  |  |  |  |  |  |  |  |  | 
3 | CCCCc1oc2ccccc2c1C(=O)c1cc(I)c(OCCN(CC)CC)c(I)c1 | 8.33 µM (active) | 8.33 µM (active) | 9.35 µM (active) | inactive | inactive | inactive | 29.6 µM (active) and inactive | inactive | inactive |  |  |  |  |  |  |  |  | 
4 | Clc1ccc2nsnc2c1NC1=NCCN1 | inactive | inactive | inactive | inactive | inactive | inactive | inactive |  |  | inactive | inactive |  |  |  |  |  |  | 
5 | Cc1cn([C@H]2C[C@H](N=[N+]=[N-])[C@@H](CO)O2)c(=O)[nH]c1=O | inactive | inactive | inactive | inactive | inactive | inactive | inactive |  |  |  |  | inactive |  |  |  |  |  | 
6 | CC(=O)OCC(CCn1cnc2cnc(N)nc21)COC(C)=O | inactive | inactive | inactive | inactive | inactive |  | inactive | inactive | inactive |  |  | inactive |  |  |  |  |  | 
7 | Cc1cc(C(C)(C)C)cc(C)c1CC1=NCCN1 | inactive | inactive | inactive | inactive | inactive | inactive | inactive | inactive | inactive |  |  |  | inactive |  |  |  |  | 
8 | NCCS(=O)(=O)O | inactive | inactive | inactive | inactive | inactive | inactive | inactive | inactive | inactive |  |  | inactive | inactive |  |  |  |  | 
9 | COc1cc2nc(N(C)CCCNC(=O)C3CCCO3)nc(N)c2cc1OC (configuration not stated) | inactive | inactive | inactive | inactive | inactive | inactive | inactive | inactive | inactive | inactive |  |  |  |  |  |  |  | 
10 | Nc1c2c(nc3ccccc13)CCCC2 | 26.4 µM (active) | 18.7 µM (active) | 18.7 µM (active) | inactive |  | inactive | inactive | inactive | inactive |  | inactive | inactive |  | inactive |  |  |  | 
11 | COc1ccccc1OCC(O)CN1CCN(CC(=O)Nc2c(C)cccc2C)CC1 (configuration not stated) | inactive | inactive | inactive | inactive | inactive | inactive | inactive | inactive | inactive | inactive | inactive | inactive |  |  |  |  |  | 
12 | CCC1(c2ccccc2)C(=O)NCNC1=O | 9.35 µM (active) | 11.8 µM (active) | 18.7 µM (active) | inactive | inactive | inactive | inactive | inactive | inactive | 14.8 µM (active) | inactive |  |  |  |  |  |  | 
13 | CS(=O)(=O)CCNCc1ccc(-c2ccc3ncnc(Nc4ccc(OCc5cccc(F)c5)c(Cl)c4)c3c2)o1 | 0.59 µM (active) | 2 µM (active) | 8.33 µM (active) | inactive | 18.7 µM (active) and inactive and 20.6 µM (active) |  | inactive |  |  | 13.2 µM (active) |  | inactive |  |  | 16.6 µM (active) | 0.418 µM (active) | 37.2 µM (active) | 20.9 µM (active)
14 | CC[N+](CC)(CC)CCOc1cccc(OCC[N+](CC)(CC)CC)c1OCC[N+](CC)(CC)CC | inactive | inactive | inactive | inactive | inactive | inactive | inactive |  |  | inactive | inactive | inactive |  |  |  |  |  | 
15 | CC(C)Cc1ccc(C(C)C(=O)O)cc1 (configuration not stated) | inactive | inactive | inactive | inactive | inactive | inactive | inactive | inactive | inactive |  |  | inactive | inactive |  |  |  |  | 
